Source: the supplement of paper PMC9135407
Structures can show the parent of a compound that is named as a salt. In all, about 5,800 compounds went through this assay and about 620 (11%) showed activity. What follows is part of a selection rich in actives, with near analogues and random picks from the rest. Unmarked numbers belong to inactive results.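 How the source made its calls: active = score above a cut-off or among the top three wells of a plate; in these data no inactive exceeds 0.85.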

Tested on: primary human hepatic stellate cells (donor 1)
Assay: scaled lipid accumulation score (0 = DMSO-like, 1 = nortriptyline-like); higher = stronger HSC inactivation (lipid re-accumulation), active = hit call of the paper
Details: 48 h
[1] = library stock concentration: 10 mM
[2] = library stock concentration: 1 mM
[3] = library stock concentration: 400 uM
[4] = library stock concentration: 2 mM
[5] = library stock concentration: 3.33 mM

NC(C(=O)O)c1ccc(C(=O)O)c(C(=O)O)c1 (racemic)
scaled lipid accumulation score [1]: ≤ -0.006

C[C@@H]1CN(c2c(F)c(F)c3c(=O)c(C(=O)O)cn(C4CC4)c3c2F)C[C@H](C)N1
scaled lipid accumulation score [1]: ≤ 0

N=C(NO)NCC[C@H](N)C(=O)O
scaled lipid accumulation score [2]: ≤ 0

CC(=O)Oc1cccc(O)c1 [Resorcinol monoacetate]
scaled lipid accumulation score [1]: 0.063 | scaled lipid accumulation score (library stock concentration: 13.1 mM): ≤ 0

CCCCCCCC/C=C\C/C=C\C/C=C\CCCC(=O)NCCO [Mead ethanolamide]
scaled lipid accumulation score [2]: 0.017

CCCCCCCC/C=C\C/C=C\C/C=C\CCCC(=O)NCCO [5(Z),8(Z),11(Z)-Eicosatrienoic Acid Ethanolamide]
scaled lipid accumulation score [2]: 0.015

CCCCCCCCCCCCCCCC(=O)O[C@H](CC(=O)O)C[N+](C)(C)C
scaled lipid accumulation score [1]: 0.027

CCCOc1ccc(C=C2SC(=O)NC2=O)cc1
scaled lipid accumulation score (library stock concentration: 80 uM): ≤ -0.001 | scaled lipid accumulation score [3]: ≤ -0.001 | scaled lipid accumulation score [4]: ≤ -0.001 | scaled lipid accumulation score [1]: ≤ -0.001

OCC(O)CCO/N=C1\C(c2c(O)[nH]c3ccccc23)=Nc2ccccc21 (stereo not drawn) [Indirubin Derivative E804]
scaled lipid accumulation score [5]: ≤ 0

Cl.Fc1ccc([C@@H]2CCNC[C@H]2COc2ccc3c(c2)OCO3)cc1 [Paroxetine HCl]
scaled lipid accumulation score [5]: 0.491 (active)

Fc1ccc([C@@H]2CCNC[C@H]2COc2ccc3c(c2)OCO3)cc1 [Paroxetine]
scaled lipid accumulation score [1]: 0.634

Fc1ccc([C@@H]2CCNC[C@H]2COc2ccc3c(c2)OCO3)cc1 [Paroxetine HCl] [listing 1 of 2 here]
scaled lipid accumulation score (library stock concentration: 6.1 mM): 1.01 (active)

Fc1ccc([C@@H]2CCNC[C@H]2COc2ccc3c(c2)OCO3)cc1 [Paroxetine hydrochloride]
scaled lipid accumulation score [1]: 0.808

Fc1ccc([C@@H]2CCNC[C@H]2COc2ccc3c(c2)OCO3)cc1 [Paroxetine hydrochloride hemihydrate (MW = 374.83)]
scaled lipid accumulation score [1]: 0.836

c1ccc(N2CCN(CCCOc3ccc4c(c3)OCO4)CC2)cc1 [BP 554 maleate]
scaled lipid accumulation score [1]: ≤ 0

Cl.Fc1ccc([C@@H]2CCNC[C@H]2COc2ccc3c(c2)OCO3)cc1 [Paroxetine Hydrochloride]
scaled lipid accumulation score: 1.22 (active)

Fc1ccc([C@@H]2CCNC[C@H]2COc2ccc3c(c2)OCO3)cc1 [Paroxetine HCl] [listing 2 of 2 here]
scaled lipid accumulation score [1]: 0.355

COc1cc(F)c(C(C)C)cc1-c1ccc(C(F)(F)F)cc1CN1C(=O)O[C@H](c2cc(C(F)(F)F)cc(C(F)(F)F)c2)[C@@H]1C [Anacetrapib (MK-0859)]
scaled lipid accumulation score [5]: ≤ 0 | scaled lipid accumulation score [1]: ≤ 0

C=C1C[C@@H](O)[C@H](/C=C/[C@@H](O)CCCCC)[C@H]1C/C=C\CCCC(=O)O [9-deoxy-9-methylene Prostaglandin E2]
scaled lipid accumulation score [2]: 0.01

Cc1cc(C)cc(NC(=O)Cc2ccc(OC(C)(C)C(=O)O)cc2)c1 [Efaproxiral Sodium]
scaled lipid accumulation score [5]: ≤ 0 | scaled lipid accumulation score [1]: ≤ -0.001

O=C1Cc2c([nH]c3ccc([N+](=O)[O-])cc23)-c2ccccc2N1 [Alsterpaullone]
scaled lipid accumulation score [5]: ≤ 0

COc1ccc(/C=C/C(=O)Nc2c(O)cccc2C(=O)O)cc1OC
scaled lipid accumulation score [2]: ≤ 0

O=C(c1ccccc1)c1ccc2n1CCC2C(=O)O (stereo not drawn) [Ketorolac]
scaled lipid accumulation score [5]: ≤ 0 | scaled lipid accumulation score [1]: ≤ 0

O=C(c1ccccc1)c1ccc2n1CCC2C(=O)O (stereo not drawn) [Ketorolac tromethamine]
scaled lipid accumulation score: ≤ 0 | scaled lipid accumulation score (library stock concentration: 5.3 mM): ≤ 0 | scaled lipid accumulation score [1]: 0.024

O=C(c1ccccc1)c1ccc2n1CCC2C(=O)O (stereo not drawn) [Ketorolac (tromethamine salt)]
scaled lipid accumulation score [2]: ≤ 0

O=C(c1ccccc1)c1ccc2n1CCC2C(=O)O (stereo not drawn) [Ketorolac tris salt]
scaled lipid accumulation score [1]: ≤ -0.055

O=C(c1ccccc1)c1ccc2n1CCC2C(=O)O (stereo not drawn)
scaled lipid accumulation score [1]: ≤ 0

O=C(c1cccnc1)N1CCOCC1
scaled lipid accumulation score [1]: 0.163

COC(=O)[C@]12CCC(C)(C)C[C@H]1[C@H]1C(=O)C=C3[C@@]4(C)C=C(C#N)C(=O)C(C)(C)[C@@H]4CC[C@@]3(C)[C@]1(C)CC2 [Bardoxolone Methyl]
scaled lipid accumulation score [5]: 0.195 | scaled lipid accumulation score [1]: 0.183

CC(C)OC(=O)CCC/C=C\C[C@@H]1[C@@H](/C=C/[C@@H](O)COc2cccc(C(F)(F)F)c2)[C@H](O)C[C@@H]1O
scaled lipid accumulation score [1]: ≤ 0

O=C(/C=C\n1cnc(-c2cc(C(F)(F)F)cc(C(F)(F)F)c2)n1)NNc1cnccn1
scaled lipid accumulation score [5]: ≤ -0.009 | scaled lipid accumulation score [1]: 0.384

CC1(C)S[C@@H]2[C@H](NC(=O)[C@H](NC(=O)N3CCN(S(C)(=O)=O)C3=O)c3ccccc3)C(=O)N2[C@H]1C(=O)O [Mezlocillin Sodium]
scaled lipid accumulation score [5]: ≤ 0 | scaled lipid accumulation score [1]: 0.043

C[C@@H](CN1CCC(n2c(=O)[nH]c3cc(Cl)ccc32)CC1)NC(=O)c1ccc2ccccc2c1
scaled lipid accumulation score [2]: 0.02

C[C@@H](CN1CCC(n2c(=O)[nH]c3cc(Cl)ccc32)CC1)NC(=O)c1ccc2ccccc2c1.Cl
scaled lipid accumulation score [1]: 1.12 (active)

O=C(NCCN1CCC(n2c(=O)[nH]c3cc(Cl)ccc32)CC1)c1ccc(F)cc1 [Halopemide]
scaled lipid accumulation score [2]: ≤ 0

Brc1ccc(C2CN3CCSC3=N2)cc1 (single isomer, unassigned; (-)) [(-)-p-Bromotetramisole Oxalate]
scaled lipid accumulation score [5]: ≤ -0.009 | scaled lipid accumulation score [1]: 0.192

C=CCNC(=O)c1cc([N+](=O)[O-])cc2c(=O)[nH]c(Nc3ccc(Cl)c(Cl)c3)nc12
scaled lipid accumulation score [1]: 0.02

Cc1nc(-c2ccccc2)c(-c2ccncc2)o1
scaled lipid accumulation score [5]: ≤ 0

CO[C@@H](C(=O)N1Cc2[nH]nc(NC(=O)c3ccc(N4CCN(C)CC4)cc3)c2C1)c1ccccc1 [listing 1 of 2 here]
scaled lipid accumulation score [3]: ≤ -0.005 | scaled lipid accumulation score [4]: ≤ -0.005 | scaled lipid accumulation score [5]: 0.533 | scaled lipid accumulation score [1]: 0.779

CO[C@@H](C(=O)N1Cc2[nH]nc(NC(=O)c3ccc(N4CCN(C)CC4)cc3)c2C1)c1ccccc1 [listing 2 of 2 here]
scaled lipid accumulation score [1]: 0.915 (active)

CCc1cccc(CC)c1NC(=O)N1Cc2[nH]nc(NC(=O)c3ccc(N4CCN(C)CC4)cc3)c2C1
scaled lipid accumulation score [5]: 0.21 | scaled lipid accumulation score [1]: 0.34
